# Test results reported in PubChem BioAssay (NCI).
# Compounds without any hit were thinned out: in the full panel of roughly 79,000, 15% have a hit. Values without a mark were called inactive. The source made the active and inactive calls. No stated cut-off is given here; in the data, active means growth inhibition above about 70%; inactive means the rest.
# Test: NCI Yeast Anticancer Drug Screen. Data for the rad50 strain (AID 155);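 further: 0% = growth of vehicle-only cultures of the same strain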
# Conditions: S. cerevisiae rad50 strain growth inhibition; at 5.0 µM (retest, dose inferred, filed as 0.5); hits give high values
# Method in brief: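 Genetically altered yeast (DNA repair pathway); compound treatment; growth inhibition vs vehicle ctrl.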
row,Structure (SMILES),growth inhibition
1,CC1=CC2OC3CC4OC(=O)/C=C/C=C/C(C(C)O)OCC(=O)C(C)CC(=O)OCC2(CC1)C4(C)C31CO1 (centres undefined),28%
2,Cc1cc(=O)oc2c3c(ccc12)OC(c1ccc(Br)cc1)CC3=O (centres undefined),28%
3,OCC(O)C(O)C(O)/C=N\Nc1ccccc1 (centres undefined),9%
4,CN(C)Cc1ccc2[nH]c3c(c2c1)CCCC3,4%
5,CC(C)CCCC(C)C1CCC2C3CC=C4OC(=O)CCC4(C)C3CCC12C (centres undefined),-11%
6,CC(C(=O)c1ccc2cc(Br)c3ccccc3c2c1)N(C)C (centres undefined),-6%
7,O=[N+]([O-])c1ccccc1SCc1ccccc1,17%
8,C(=P(c1ccccc1)(c1ccccc1)c1ccccc1)[P+](c1ccccc1)(c1ccccc1)c1ccccc1,98% (active)
9,CCOC(=O)N1CCN(C(=S)N/N=C(\C)c2ncccn2)CC1,4%
10,CCC1(C)C(C#N)(C#N)C1(C#N)C#N,-18%
11,Cc1ccccc1C(O)(c1ccccc1C)C1(O)CCN(C)CC1,0%
12,Oc1c(C(Nc2ccccn2)c2ccccc2)ccc2cccnc12 (centres undefined),8%
13,Cc1ccc(C(CN(C)C)C(=O)c2ccccc2)cc1C (centres undefined),-4%
14,COC(=O)/C=C(\NC1CC(OC2C[C@](O)(C(C)=O)Cc3c(O)c4c(c(O)c32)C(=O)c2c(OC)cccc2C4=O)OC(C)C1O)C(=O)OC (some centres undefined),25%
15,CC1(C)C/C(=N/NC(N)=S)C(=NO)/C(=N\NC(N)=S)C1,6%
16,Cc1cc2c(c(C(N)=O)c1C)-c1cccc(F)c1C2=O,4%
17,CN(C)c1ccc(/C=C(\C#N)c2cccc(Cl)c2)cc1,1%
18,Cc1ccc(S(=O)(=O)NNc2nc(N(C)C)nc(N(C)C)n2)cc1,1%
19,CC(NNC(=S)NCc1ccccc1)c1cc2ccccc2cn1 (centres undefined),12%
20,COc1ccc(Cc2c(-c3ccc(C)cc3)n[nH]c(=O)c2C2C(=O)N(c3ccccc3)N=C2c2ccccc2)cc1 (centres undefined),98% (active)

row,Structure (SMILES),growth inhibition
1,CC1(c2ccccc2)OC(=O)C=CC1=O (centres undefined),15%
2,CC1CCC(C)(C)c2cc([N+](=O)[O-])cc([N+](=O)[O-])c21 (centres undefined),-1%
3,CC1(C)CC(=O)C(/C=N/c2nc(-c3cccc([N+](=O)[O-])c3)cs2)=C(O)C1,17%
4,O=[N+]([O-])C(=C1Nc2ccccc2N1)C(Cl)=C(Cl)Cl,10%
5,COc1ccc2c(c1)C1(C)CCCC(C)(C(=O)O)C1C(Br)C2=O (centres undefined),6%
6,COc1cc(NCC(C)(O)CN2CCC(C)CC2C)c2ncccc2c1 (centres undefined),14%
7,ClC/C=C/c1ccccc1,2%
8,O=C(c1ccc(O)c(Br)c1)c1cc(Br)ccc1O,66%
9,COc1ccc(OP2(Oc3ccc(OC)cc3)=NP(Oc3ccc(OC)cc3)(Oc3ccc(OC)cc3)=NP(Oc3ccc(OC)cc3)(Oc3ccc(OC)cc3)=NP(Oc3ccc(OC)cc3)(Oc3ccc(OC)cc3)=N2)cc1,41%
10,COc1ccccc1NC(=O)CSC(N)=O,5%
11,Cc1ccc(N=C(N)Nc2ccc(C)cn2)nc1,6%
12,FC(F)(F)c1nc(Cl)nc2nc[nH]c12,3%
13,O=[N+]([O-])c1ccccc1CC(c1c[nH]c2ccccc12)c1c[nH]c2ccccc12,0%
14,O=C(O)C1CCCCC1.[Ag],43%
15,CC(C)c1ccc(O)c(O)c(=O)c1,14%
16,CC(C)(C)c1ccc(Sc2ncnc3ccccc23)cc1,4%
17,CC(C)NC(=O)CN1C(=O)NC(C)(c2ccccc2)C1=O (centres undefined),-4%
18,COc1cccc(N2CCN(CC(O)COc3cc4c(c5c3CCCC5)CCCC4)CC2)c1 (centres undefined),17%
19,CC(CCN)(CCN)[N+](=O)[O-],16%
